Targets with a hit are over-represented here; the source holds about 8,800 in all. About 0.5% of all pairs of compound and target were hits. Values without a mark were called inactive.
Key:
Assay in all cases: log2 fold change, soluble protein after heating vs DMSO (PISA); higher = thermal stabilisation; K562 lysate, 10 uM; active = over 0.2 and 3.5 SD of the protein, either way, in both replicates (recomputed)
alvocidib = compound: CN1CC[C@H](c2c(O)cc(O)c3c(=O)cc(-c4ccccc4Cl)oc23)[C@H](O)C1 [alvocidib]
How it was run: (§1)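 The values are log-two fold changes in thermal stability compared with solvent controls and come from duplicates. They were obtained by TMTpro 16plex LC-MS/MS, with channel sums equalised, on the supernatant after 21,000xg for 90 min. That supernatant came from crude K562 extract at 1 mg/mL protein treated with 10 μM compound for 30 min, heated for 3 min across 48°C-58°C, pooled and brought to 0.5% NP-40 at 4°C.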

Tubastatin A = compound: CN1CCc2c(c3ccccc3n2Cc2ccc(C(=O)NO)cc2)C1 [Tubastatin A]
How it was run: as §1

[1] = compound: CNC(=O)C1=CC=CC=C1NC2=NC(=NC=C2Cl)NC3=C(C=C(C=C3)N4CCOCC4)OC
How it was run: as §1

defactinib = compound: CNC(=O)c1ccc(Nc2ncc(C(F)(F)F)c(NCc3nccnc3N(C)S(C)(=O)=O)n2)cc1 [defactinib]
How it was run: as §1

[2] = compound: CNc1nc(-c2ccc3c(N)n[nH]c3c2)cc(N2C[C@@H](C(=O)NC3CCCCC3)CC[C@H]2C)n1
How it was run: as §1

encorafenib = compound: COC(=O)N[C@@H](C)CNc1nccc(-c2cn(C(C)C)nc2-c2cc(Cl)cc(NS(C)(=O)=O)c2F)n1 [encorafenib]
How it was run: as §1

[3] = compound: COC(=O)[C@H](CCSC)NC(=O)C1=C(C=C(C=C1)NC[C@H](CS)N)C2=CC=CC=C2
How it was run: as §1

alisertib = compound: COc1cc(Nc2ncc3c(n2)-c2ccc(Cl)cc2C(c2c(F)cccc2OC)=NC3)ccc1C(=O)O [alisertib]
How it was run: as §1

[4] = compound: COc1cc2nc(-c3cc(F)ccc3O)nc(N[C@@H]3CNC[C@H]3C(C)(C)O)c2cc1OC
How it was run: as §1

gefitinib = compound: COc1cc2ncnc(Nc3ccc(F)c(Cl)c3)c2cc1OCCCN1CCOCC1 [gefitinib]
How it was run: as §1

UniProt O95926, sequence (O95926 whole entry, looked up): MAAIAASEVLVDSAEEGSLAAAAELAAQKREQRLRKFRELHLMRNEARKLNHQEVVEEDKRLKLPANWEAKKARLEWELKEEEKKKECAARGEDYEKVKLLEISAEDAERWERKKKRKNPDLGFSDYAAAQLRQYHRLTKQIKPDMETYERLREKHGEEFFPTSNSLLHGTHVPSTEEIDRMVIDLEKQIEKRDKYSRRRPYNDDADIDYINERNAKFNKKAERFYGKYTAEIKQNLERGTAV
UniProt Q8TBC3, sequence (Q8TBC3 whole entry, looked up): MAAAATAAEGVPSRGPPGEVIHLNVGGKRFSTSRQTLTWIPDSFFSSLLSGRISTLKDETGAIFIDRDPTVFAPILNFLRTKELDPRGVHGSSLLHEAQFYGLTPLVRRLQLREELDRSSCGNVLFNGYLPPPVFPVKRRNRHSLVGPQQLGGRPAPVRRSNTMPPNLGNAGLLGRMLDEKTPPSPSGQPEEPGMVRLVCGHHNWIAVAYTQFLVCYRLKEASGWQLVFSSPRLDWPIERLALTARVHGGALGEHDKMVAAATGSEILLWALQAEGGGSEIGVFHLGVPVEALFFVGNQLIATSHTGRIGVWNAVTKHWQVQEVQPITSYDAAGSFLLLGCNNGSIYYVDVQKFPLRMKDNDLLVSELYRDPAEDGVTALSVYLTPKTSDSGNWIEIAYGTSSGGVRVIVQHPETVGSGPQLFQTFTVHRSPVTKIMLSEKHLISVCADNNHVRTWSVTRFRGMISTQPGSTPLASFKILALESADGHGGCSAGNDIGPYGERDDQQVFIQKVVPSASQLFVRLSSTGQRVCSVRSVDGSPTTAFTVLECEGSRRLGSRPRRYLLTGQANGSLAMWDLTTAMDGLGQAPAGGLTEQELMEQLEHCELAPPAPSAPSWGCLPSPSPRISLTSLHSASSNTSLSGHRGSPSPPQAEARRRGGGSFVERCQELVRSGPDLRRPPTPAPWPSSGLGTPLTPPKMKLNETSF
UniProt Q13573, sequence (Q13573 whole entry, looked up): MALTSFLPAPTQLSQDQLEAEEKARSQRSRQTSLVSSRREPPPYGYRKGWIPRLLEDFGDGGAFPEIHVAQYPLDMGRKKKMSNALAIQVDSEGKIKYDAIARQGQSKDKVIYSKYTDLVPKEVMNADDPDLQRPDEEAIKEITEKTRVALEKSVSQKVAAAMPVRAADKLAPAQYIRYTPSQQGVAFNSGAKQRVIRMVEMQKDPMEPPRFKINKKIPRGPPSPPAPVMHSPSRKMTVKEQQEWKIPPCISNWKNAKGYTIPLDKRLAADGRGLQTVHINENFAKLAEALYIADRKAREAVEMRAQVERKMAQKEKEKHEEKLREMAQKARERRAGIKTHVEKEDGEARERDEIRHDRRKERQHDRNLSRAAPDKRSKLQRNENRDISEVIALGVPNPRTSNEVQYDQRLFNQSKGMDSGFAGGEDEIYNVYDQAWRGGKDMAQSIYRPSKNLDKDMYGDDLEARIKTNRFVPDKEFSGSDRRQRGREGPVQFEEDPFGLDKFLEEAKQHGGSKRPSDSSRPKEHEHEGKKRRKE
UniProt P19623, sequence (P19623 whole entry, looked up): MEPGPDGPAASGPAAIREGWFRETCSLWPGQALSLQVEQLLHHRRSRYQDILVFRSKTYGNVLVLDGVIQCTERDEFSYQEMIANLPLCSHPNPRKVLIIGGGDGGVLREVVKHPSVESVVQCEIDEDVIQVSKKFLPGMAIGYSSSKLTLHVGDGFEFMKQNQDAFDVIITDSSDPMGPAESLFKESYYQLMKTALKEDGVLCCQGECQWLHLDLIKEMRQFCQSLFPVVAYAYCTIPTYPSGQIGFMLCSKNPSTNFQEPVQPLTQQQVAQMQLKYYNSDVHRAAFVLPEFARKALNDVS
UniProt Q96SB8, sequence (Q96SB8 whole entry, looked up): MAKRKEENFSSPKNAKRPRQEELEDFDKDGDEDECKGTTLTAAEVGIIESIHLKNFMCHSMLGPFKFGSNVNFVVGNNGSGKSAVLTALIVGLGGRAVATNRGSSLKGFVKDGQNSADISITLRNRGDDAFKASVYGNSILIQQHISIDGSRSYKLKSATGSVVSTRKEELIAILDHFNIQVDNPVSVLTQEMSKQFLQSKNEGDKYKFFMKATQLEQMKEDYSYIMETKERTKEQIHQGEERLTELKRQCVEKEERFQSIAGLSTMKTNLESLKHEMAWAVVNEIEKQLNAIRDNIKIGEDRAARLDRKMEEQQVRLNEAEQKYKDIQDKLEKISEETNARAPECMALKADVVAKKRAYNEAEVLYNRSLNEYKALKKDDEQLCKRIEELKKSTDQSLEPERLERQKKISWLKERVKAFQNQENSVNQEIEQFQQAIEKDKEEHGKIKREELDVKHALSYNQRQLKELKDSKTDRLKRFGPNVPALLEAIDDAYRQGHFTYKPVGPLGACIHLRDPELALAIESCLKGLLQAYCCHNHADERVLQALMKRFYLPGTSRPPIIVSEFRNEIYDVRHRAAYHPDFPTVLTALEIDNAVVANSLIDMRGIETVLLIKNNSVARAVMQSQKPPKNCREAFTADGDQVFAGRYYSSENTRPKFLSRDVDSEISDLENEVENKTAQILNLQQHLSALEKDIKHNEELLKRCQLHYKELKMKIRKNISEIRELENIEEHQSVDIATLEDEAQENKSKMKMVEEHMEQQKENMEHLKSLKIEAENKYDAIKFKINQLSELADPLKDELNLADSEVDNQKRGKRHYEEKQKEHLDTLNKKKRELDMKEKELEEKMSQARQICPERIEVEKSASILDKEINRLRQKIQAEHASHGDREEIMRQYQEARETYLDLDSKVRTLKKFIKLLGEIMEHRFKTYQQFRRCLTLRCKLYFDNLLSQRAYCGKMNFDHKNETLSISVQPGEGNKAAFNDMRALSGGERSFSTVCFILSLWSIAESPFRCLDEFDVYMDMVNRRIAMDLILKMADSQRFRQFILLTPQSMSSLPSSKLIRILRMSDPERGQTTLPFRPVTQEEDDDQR
UniProt Q8NB90, sequence (Q8NB90 whole entry, looked up): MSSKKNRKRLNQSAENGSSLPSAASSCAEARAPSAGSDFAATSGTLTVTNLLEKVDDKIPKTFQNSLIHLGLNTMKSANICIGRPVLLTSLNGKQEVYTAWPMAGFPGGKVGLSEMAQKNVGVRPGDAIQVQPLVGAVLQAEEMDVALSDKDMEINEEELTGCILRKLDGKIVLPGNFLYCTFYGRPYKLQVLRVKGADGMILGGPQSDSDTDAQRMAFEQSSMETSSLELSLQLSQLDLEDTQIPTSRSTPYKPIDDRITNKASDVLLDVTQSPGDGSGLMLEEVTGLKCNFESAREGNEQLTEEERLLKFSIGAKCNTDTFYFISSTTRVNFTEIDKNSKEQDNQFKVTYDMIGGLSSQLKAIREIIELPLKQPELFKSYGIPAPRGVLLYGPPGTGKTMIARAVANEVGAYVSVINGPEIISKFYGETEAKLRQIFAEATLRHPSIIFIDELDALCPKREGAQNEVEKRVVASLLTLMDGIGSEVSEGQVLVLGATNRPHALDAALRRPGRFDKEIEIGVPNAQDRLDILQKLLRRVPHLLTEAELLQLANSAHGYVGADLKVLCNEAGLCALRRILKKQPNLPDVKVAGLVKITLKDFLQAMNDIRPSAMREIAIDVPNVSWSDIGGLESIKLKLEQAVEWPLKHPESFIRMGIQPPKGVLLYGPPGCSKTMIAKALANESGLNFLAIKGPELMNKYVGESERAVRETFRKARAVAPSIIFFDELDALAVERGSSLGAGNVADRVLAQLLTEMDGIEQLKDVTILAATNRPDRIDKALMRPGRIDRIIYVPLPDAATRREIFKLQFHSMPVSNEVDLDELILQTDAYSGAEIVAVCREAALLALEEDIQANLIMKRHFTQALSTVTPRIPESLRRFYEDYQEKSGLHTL
UniProt Q6PML9, sequence (Q6PML9 whole entry, looked up): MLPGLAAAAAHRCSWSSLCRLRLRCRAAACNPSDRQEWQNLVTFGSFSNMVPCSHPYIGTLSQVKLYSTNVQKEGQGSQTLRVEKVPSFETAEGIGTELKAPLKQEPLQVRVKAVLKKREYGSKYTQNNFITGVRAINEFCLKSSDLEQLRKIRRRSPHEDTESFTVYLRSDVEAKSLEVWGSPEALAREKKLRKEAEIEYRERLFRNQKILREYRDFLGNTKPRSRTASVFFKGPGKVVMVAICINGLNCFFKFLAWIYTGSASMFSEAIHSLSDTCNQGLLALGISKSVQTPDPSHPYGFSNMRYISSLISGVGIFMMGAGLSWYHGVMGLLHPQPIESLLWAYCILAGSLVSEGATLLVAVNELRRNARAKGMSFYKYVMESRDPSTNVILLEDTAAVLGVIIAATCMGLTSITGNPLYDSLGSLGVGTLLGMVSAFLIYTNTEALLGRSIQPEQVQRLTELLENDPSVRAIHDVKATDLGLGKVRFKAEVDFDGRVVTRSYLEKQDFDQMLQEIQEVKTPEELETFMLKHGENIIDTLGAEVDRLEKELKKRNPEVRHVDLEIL
UniProt P50225, sequence (P50225 whole entry, looked up): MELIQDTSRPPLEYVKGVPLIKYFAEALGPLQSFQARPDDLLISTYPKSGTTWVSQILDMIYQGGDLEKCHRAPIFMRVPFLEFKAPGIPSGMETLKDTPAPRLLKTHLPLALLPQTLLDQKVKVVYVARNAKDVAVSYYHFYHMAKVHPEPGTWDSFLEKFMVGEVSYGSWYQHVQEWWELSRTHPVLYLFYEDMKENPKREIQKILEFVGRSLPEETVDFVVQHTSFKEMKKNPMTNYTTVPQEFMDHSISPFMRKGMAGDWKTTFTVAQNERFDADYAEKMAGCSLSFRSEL
UniProt P31947, sequence (P31947 whole entry, looked up): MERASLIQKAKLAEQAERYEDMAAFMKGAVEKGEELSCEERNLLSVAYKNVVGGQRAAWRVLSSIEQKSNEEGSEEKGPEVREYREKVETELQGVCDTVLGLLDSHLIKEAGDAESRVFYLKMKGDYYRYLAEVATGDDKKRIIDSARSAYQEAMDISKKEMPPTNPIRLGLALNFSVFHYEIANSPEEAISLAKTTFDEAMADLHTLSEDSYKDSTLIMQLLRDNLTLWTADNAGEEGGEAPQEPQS
UniProt P62306, sequence (P62306 whole entry, looked up): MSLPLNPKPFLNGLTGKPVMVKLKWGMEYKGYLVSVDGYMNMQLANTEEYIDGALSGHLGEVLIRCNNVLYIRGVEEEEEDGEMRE

Row | Target | log2 fold change (alvocidib) | log2 fold change (Tubastatin A) | log2 fold change [1] | log2 fold change (defactinib) | log2 fold change [2] | log2 fold change (encorafenib) | log2 fold change [3] | log2 fold change (alisertib) | log2 fold change [4] | log2 fold change (gefitinib)
1 | SMAD9 (UniProt O15198) | 0.008 | -0.075 | 0.089 | -0.081 | 0.011 | 0.014 | -0.014 | 0.052 | 0.047 | -0.028
2 | SMC6 (UniProt Q96SB8) | -0.017 | -0.087 | 0.049 | -0.003 | -0.004 | -0.02 | 0.045 | -0.018 | -0.013 | 0.007
3 | SLC40A1 (UniProt Q9NP59) | 0.002 | 0.145 | -0.05 | 0.087 | -0.029 | 0.013 | -0.072 | 0.018 | 0.039 | -0.01
4 | SFN (UniProt P31947) | 0.05 | 0.054 | -0.009 | 0.052 | -0.017 | -0.024 | 0.065 | 0.076 | 0.008 | -0.008
5 | SLC26A6 (UniProt Q9BXS9) | -0.095 | -0.05 | -0.004 | 0.055 | 0.086 | -0.016 | -0.111 | 0.06 | -0.056 | -0.022
6 | SH3BP5L (UniProt Q7L8J4) | -0.003 | -0.012 | 0.036 | -0.003 | -0.015 | 0.058 | -0.047 | 0.021 | 0.015 | 0.001
7 | SRP54 (UniProt P61011) | -0.023 | 0.01 | -0.011 | 0.035 | 0.023 | 0.067 | 0.011 | 0.055 | 0.043 | -0.025
8 | TARBP1 (UniProt Q13395) | 0.009 | -0.118 | -0.066 | -0.034 | 0.047 | 0.073 | -0.236 | 0.018 | -0.004 | 0.011
9 | SYF2 (UniProt O95926) | 0.004 | 0.039 | 0.103 | -0.034 | 0.049 | 0.038 | 0.033 | 0.018 | 0.058 | 0.038
10 | SLC29A2 (UniProt Q14542) | -0.134 | -0.018 | 0.187 | -0.011 | -0.042 | 0.025 | 0.007 | -0.031 | 0.008 | 0.046
11 | SNRPF (UniProt P62306) | -0.119 | -0.028 | -0.02 | 0.014 | -0.034 | 0.021 | 0.014 | -0.03 | 0.022 | 0.084
12 | SSB (UniProt E7ERC4) | 0.132 | 0.154 | -0.072 | -0.285 | -0.023 | 0.081 | 0.013 | -0.091 | 0.095 | 0.072
13 | SPATA5 (UniProt Q8NB90) | 0.033 | -0.101 | 0.007 | 0.029 | 0.085 | 0.04 | 0.008 | 0.025 | 0.004 | -0.024
14 | SKP2 (UniProt Q13309) | -0.048 | -0.077 | 0.044 | 0.189 | 0.03 | -0.053 | 0.085 | 0.01 | 0.173 | 0.058
15 | SPATA5L1 (UniProt Q9BVQ7) | 0.022 | -0.16 | 0.019 | 0.036 | 0.23 | 0 | -0.061 | 0.024 | -0.052 | -0.013
16 | SULT1A1 (UniProt P50225) | 0.031 | -0.043 | 0.018 | -0.11 | 0.06 | 0.026 | 0.017 | 0.036 | -0.005 | -0.011
17 | STK39 (UniProt Q9UEW8) | 0.011 | -0.128 | -0.015 | 0 | -0.026 | -0.021 | 0.164 | -0.055 | 0.02 | 0.028
18 | STAT2 (UniProt P52630) | 0.02 | -0.183 | 0.016 | -0.03 | -0.018 | 0.023 | -0.014 | 0.006 | 0.004 | -0.023
19 | SNW1 (UniProt Q13573) | 0.023 | 0.051 | 0.02 | 0.006 | 0.073 | 0.02 | -0.119 | 0.014 | -0.003 | -0.03
20 | SHKBP1 (UniProt Q8TBC3) | -0.038 | -0.018 | -0.002 | 0.115 | 0.046 | -0.05 | 0.274 (active) | 0.019 | 0.001 | 0.023
21 | STIM1 (UniProt Q13586) | 0.008 | -0.056 | -0.041 | -0.018 | 0.024 | 0.003 | -0.016 | 0.008 | -0.106 | -0.013
22 | STK11IP (UniProt Q8N1F8) | 0.013 | -0.005 | -0.025 | 0.041 | -0.014 | 0.053 | 0.062 | -0.026 | 0.025 | 0.069
23 | TARDBP (UniProt Q13148) | -0.006 | -0.318 (active) | -0.044 | 0 | -0.139 | 0.181 | 0.137 | 0.012 | -0.004 | 0.06
24 | SLC30A9 (UniProt Q6PML9) | 0 | 0.022 | 0.002 | 0.064 | 0.023 | 0.032 | 0.05 | -0.008 | -0.079 | -0.01
25 | SMG5 (UniProt Q9UPR3) | 0.086 | -0.075 | 0.014 | 0.04 | -0.037 | 0.067 | 0.058 | 0.04 | 0.004 | 0.028
26 | SLC38A10 (UniProt Q9HBR0) | -0.036 | 0.074 | -0.015 | 0.023 | 0.04 | 0.037 | -0.06 | -0.032 | 0.032 | -0.046
27 | SLC27A2 (UniProt O14975) | 0.005 | -0.009 | 0.216 | -0.044 | 0.172 | 0.063 | 0.019 | 0.002 | 0.017 | -0.089
28 | SQLE (UniProt Q14534) | 0.003 | 0.377 (active) | 0.018 | -0.009 | -0.022 | 0.002 | 0.437 (active) | 0.059 | -0.015 | -0.045
29 | SRM (UniProt P19623) | 0.008 | -0.014 | -0.014 | -0.03 | -0.03 | -0.011 | 0.083 | -0.03 | 0.016 | 0.011
30 | SMARCA4 (UniProt P51532) | 0.004 | -0.078 | -0.007 | 0.002 | -0.003 | 0.021 | 0.056 | 0.019 | -0.002 | -0.001

Reference: the supplement of paper PMC10849652
